Entries with a potency or affinity are not part of this list. Inconclusive results are not listed. The source made the active and inactive calls.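 The calls were made as follows: active = luminescence drop in HepG2 cells whose fitted half-effect dose is at most twice the top valid dose; inconclusive = flat curve with 30 to 70% signal loss, or unreliable fit; inactive = the rest.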
Assay: HepG2 hepatoma cell viability loss – plate reader, dry powder, cytotoxicity control, dose response (AID 651947)
Conditions: ATP luminescence (CellTiter-Glo), 48 h, active compounds read low; at 26 µM unless noted

| Structure (SMILES) | max activity |
| --- | --- |
| Clc1ccc(-c2nnc(SCc3ccccc3)o2)cc1 | -50.8% (inactive) |
| COc1ccc(CSc2nnc(-c3ccccc3)o2)cc1 | -24.9% [at 0.195 µM] (inactive) |
| c1ccc(CSc2nnc(-c3ccccc3)o2)cc1 | -12.1% [at 1.6 µM] (inactive) |

— PubChem BioAssay AID651947 (Broad Institute, 2012)
